# Assay outcomes as filed in PubChem BioAssay.
# cytoskel mod – modifiers of cytoskeleton assembly | HUVEC TNFa F-actin phalloidin imaging, high content | inhibition, % at 2 µM | 91,000 tested, 0.18% active | AID 836;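 active = inhibition above the batch mean plus 3 SD and confirmed as a hit by visual image inspection, cut at about 30% in these data, passing the limit was not always enough; inconclusive = above the inhibition threshold but rejected on visual inspection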
# VCAM1 TNFa inh – reduces TNF alpha induced VCAM1 expression in HUVEC; HUVEC TNFa-induced VCAM-1 immunofluorescence, high-content imaging; inhibition, % at 2 µM; 95,000 tested, 0.48% active;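 active = inhibition above the batch mean plus 3 SD, with images confirmed as a hit by eye, cut at about 37% in these data; inconclusive = inhibition above that limit but hit not confirmed in images; inactive = inhibition not above that limit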
# E-sel TNF inh – TNF alpha driven E-selectin expression inhibition. HUVEC TNFa-induced E-selectin immunofluorescence, high content. inhibition, % at 2 µM. 120,000 tested, 0.71% active. AID 1246;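 active = inhibition above the batch mean plus 3 SD, and confirmed as a hit on visual image review, cut at about 43% in these data; inconclusive = passes the inhibition cutoff but fails visual image review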
# HUVEC tox TNFa – toxic to HUVEC cells under TNF alpha stimulation | HUVEC TNFalpha-stimulated, Hoechst cell count, imaging | cell count reduction, % at 2 µM | 93,000 tested, 0.17% active | AID 848;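 active = cell count reduction exceeding the screen mean by over 5 SD, scaled to untreated wells per plate, cut at about 78% in these data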;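 note: cells counted after 24 h of TNF alpha exposure following the 1 h pretreatment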
# A number is an active result; n = inactive; u = inconclusive; x = no result given. A selection: hits, their analogues and other compounds. The true share with any hit is near 1.1%.
SMILES,cytoskel mod,VCAM1 TNFa inh,E-sel TNF inh,HUVEC tox TNFa
O=C(N/N=C/c1ccncc1)c1ccccc1,n,62,n,n
O=C(O)COc1ccc(=O)n(-c2ccccc2)n1,n,n,n,n
Cc1occc1-c1nnc(SCC(=O)Nc2ccccc2)n1CCc1ccccc1,n,n,n,n
COCCNC(=O)CSc1nc(-c2ccccc2)cs1,n,n,n,n
COCC1CCCCN1Cc1cn[nH]c1-c1ccc2cc(OC)ccc2c1 (configuration not stated),x,x,n,x
COc1ccc2c(C)nc(Nc3nc(C)cc(=O)[nH]3)nc2c1,n,n,n,n
Cc1cccc(OCCN2CSC(=S)N(C)C2)c1,n,43,x,n
CC1=CC(=O)C=C(C)C1=NOc1ccccc1[N+](=O)[O-],x,x,n,x
CCOC(=O)CCS(=O)(=O)c1nc(-c2ccccc2)cc(C(F)(F)F)n1,n,n,n,n
COc1ccc(CCn2c(SCC(=O)Nc3cc(C)on3)nc3ccccc3c2=O)cc1OC,n,n,x,86.7
O=C(c1cc(-c2ccncc2)nc2ccc(Br)cc12)N1CCN(c2ccccn2)CC1,84,100,n,x
COC(=O)CSc1nc2nc(C)c(Br)cc2[nH]1,u,u,n,100
O=C1c2oc3ccccc3c(=O)c2C(c2cccc(F)c2)N1CCCO (configuration not stated),67,n,n,n
CCOC(=O)CS(=O)(=O)c1nc(-c2ccc(F)cc2)cc(C(F)(F)F)n1,x,x,58,x
COc1cc(NC(=O)c2cc3c(Cl)nc4ccccc4c3s2)cc(OC)c1OC,x,x,n,x
N#Cc1ccsc1NC(=O)COC(=O)c1ccc2ccccc2c1,x,x,97,x
Cc1cc(C)cc(OCCCCCNCCO)c1,n,96,n,n
O=C(CCCCCn1c(=O)[nH]c2ccsc2c1=O)N1CCN(C2CCCCC2)CC1,n,n,x,n
O=c1c2c3c(sc2nc2n1CCCC2)CCCC3,n,n,n,n
C/C(=N/NC(=O)c1cccs1)c1ccc(NC(=O)COc2ccc(Cl)cc2)cc1,n,n,n,n
Cc1nn(-c2cc(C)c3ccccc3n2)c2c1C1C(C2)C1(C)C (configuration not stated),n,60,n,n
CC(=O)N=c1n(C)c2ccccc2n1CCOc1ccccc1,x,x,n,x
CCOC(=O)c1cc2c(=O)n3ccccc3nc2n(CCCOC)c1=NC(C)=O,n,n,n,n
Cc1ccc(NC(=O)CC2Oc3ccccc3NC2=O)c(C)c1 (configuration not stated),n,n,n,n
Cc1ccnc(NC(=O)Nc2ccc3c(c2)N(C)C(=O)CS3)c1,x,x,n,x
SMILES,cytoskel mod,VCAM1 TNFa inh,E-sel TNF inh,HUVEC tox TNFa
Cc1cc(NC(=O)CSc2nnc3c4c(C)c(C)sc4ncn23)no1,n,n,68.6,n
Cc1ccc(Nc2nc(CSc3nnnn3C)cs2)cc1,n,96.3,n,n
O=C(c1ccc(F)cc1)N1CCN(c2cc(N3CCCCC3)c(F)cc2[N+](=O)[O-])CC1,n,n,n,n
CCCOC(=O)CSC1=C(C#N)C(c2ccccc2OC)C(C#N)C(=O)N1 (configuration not stated),n,92,x,83
CCOc1ccc(N2CC(C(=O)Nc3ccc(N4CCOCC4)cc3)CC2=O)cc1 (configuration not stated),n,n,n,n
CCOc1cccc(C(=O)Nc2cccc(-c3nc4ncccc4o3)c2C)c1,x,x,n,x
Cc1nc(NC(C)C)c2oc3ccccc3c2n1,n,78,x,91
COC(=O)CCS(=O)(=O)c1nc(-c2ccccc2)cc(C(F)(F)F)n1,n,n,n,n
CCC(C)NC(=O)c1nc2c(nnn2Cc2ccccc2Cl)c(=O)[nH]1 (configuration not stated),x,x,n,x
CCCCN(C)CCNC(=O)c1ccc2c(c1)NC(=O)C(N1CCCCC1)S2 (configuration not stated),n,n,n,n
CC1CCCCN1c1nnc(NC(=O)c2cc(-c3ccc(Br)cc3)on2)s1 (configuration not stated),n,n,x,n
CCN(CC)c1ccc(-c2nn3c(-c4ccccc4OC)nnc3s2)cc1,n,97,n,n
CCOC(=O)C1=C(c2ccccc2)N(C)C(=O)NC1c1ccc(O)c(OC)c1 (configuration not stated),n,n,66,n
C=CCNC(=S)NNC(=O)c1ccc(OCC)cc1,n,n,53,n
N=c1c2c(-c3ccccc3)c(-c3ccccc3)n(Cc3ccccc3)c2ncn1CCCn1ccnc1,n,73,n,n
COCC(C)NC(=O)CCS(=O)(=O)c1nc(-c2ccc(OC)cc2)cc(C(F)(F)F)n1 (configuration not stated),x,x,83,x
CCC(C)(C)NC(=O)C(c1ccc(C)cc1)N(CCN1CCOCC1)C(=O)CNC(=O)c1cccs1 (configuration not stated),x,x,n,x
C/C(=N\Nc1nc2c(s1)CCCC2)c1ccccc1,n,62,n,n
CCOC(=O)c1cnc(/N=C/N(C)C)s1,x,x,n,x
CCN(CC)S(=O)(=O)c1cccc(C(=O)Nc2cccc(C)c2)c1,x,n,n,n
CC(=O)c1c(C)oc2ccc(N(C(C)=O)S(=O)(=O)c3ccc(Cl)c([N+](=O)[O-])c3)cc12,n,88.1,n,n
COC(=O)C(O)(NC(=O)NC(C)=O)C(F)(F)F (configuration not stated),n,n,n,n
Cc1ccc(S(=O)(=O)Cn2nnnc2C(c2ccc(F)cc2)N2CCC(C(N)=O)CC2)cc1 (configuration not stated),n,n,n,n
C/C(=N\NC(=O)c1cccc(S(=O)(=O)Nc2ccccc2Cl)c1)c1ccc(-n2ccnc2)cc1,n,n,n,n
O=C(Nc1ccc(Cl)cc1)N(C1=NCCC1)c1ccc(OC(F)F)cc1,n,n,n,n
SMILES,cytoskel mod,VCAM1 TNFa inh,E-sel TNF inh,HUVEC tox TNFa
CCN(CC)S(=O)(=O)c1ccc2[nH]c(=O)cc(C(=O)Nc3cccc(C(C)=O)c3)c2c1,x,x,68,x
COc1ccc(-n2c(SCC(=O)Nc3ccc4c(c3)OCO4)nc3c(c2=O)SCC3)cc1,n,n,x,n
S=c1[nH]nc(COc2ccc3c(c2)OCO3)n1-c1ccccc1,n,97,n,n
O=C(CS(=O)(=O)c1c[nH]c2ccccc12)N1CCCCCC1,x,x,n,x
CCOc1cccc(SCc2noc(C(=O)NCC3CCCO3)c2C(=O)O)c1 (configuration not stated),n,n,n,n
COc1cc2c(O)c3c(c(-c4ccc5c(c4)OCO5)c2cc1OC)C(=O)OC3,n,91,x,n
O=S1(=O)CCC(NC(=S)N2CCCCCC2)C1 (configuration not stated),x,x,70,x
CCOc1ccc2[nH]c(=O)c(CN(CCO)C(=O)c3ccc(F)cc3)cc2c1,n,n,n,n
CC1(C)CC(=O)c2cc(OCC(=O)NCCCN3CCN(c4ccc(F)cc4)CC3)ccc2O1,47.9,n,x,n
CCn1c(SCC(=O)Nc2cc(C)on2)nnc1-c1ccccc1,37.1,u,n,n
COCCCNC(=O)c1cn(C)c(=O)c2cc(OC)c(OC)cc12,n,u,x,100
OC(c1ccccn1)c1c[nH]c2ccccc12 (configuration not stated),67,n,n,n
CCOc1cc(C(=O)NCc2ccc(-c3nc4ccccc4o3)cc2)cc(OCC)c1OCC,n,n,66,x
